Source: PubChem BioAssay (NCI)
The panel holds about 83,000 compounds, 20% with a hit somewhere; the sample as a whole holds those more often.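 Activity criterion: percent growth below 10, measured after cells in 96-well plates were exposed to a single compound concentration for 48 hours.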 The source made the active and inactive calls.

These compounds were tested on HL-60(TB) leukemia (assay: NCI-60 one-dose screen, 48 h (100 = growth as untreated, 0 = no growth, -100 = all killed)). Settings: 10 µM unless noted.
For CC(=O)N1N=C2N(Cc3ccccc3)C(=O)c3c(sc4c3CCCC4)N2C1c1cn(-c2ccccc2)nc1-c1ccc(Cl)cc1 (stereo not given), the growth was 88.5% (inactive).
With CCCCOS(=O)(=O)c1ccccc1 the growth was 111% (inactive).
With COc1ccc2[nH]c(=O)c(/C=C/C(=O)c3ccc(Nc4nccc(-c5ccc6ccccc6c5)n4)cc3)cc2c1 the growth was 97.6% (inactive).
In the case of COc1ccc(/C=N/NC(=O)Cn2c(-c3ccc(S(C)(=O)=O)cc3)nc3cc(Cl)ccc32)cc1, the growth is reported as -51.6% (active).
With Fc1cc(-c2ncc(-c3cc(F)c(F)c(F)c3)c(NC3CCCCCC3)n2)cc(F)c1F the growth was 97.4% (inactive).
With COc1ccc2nc(NC(=O)Nc3c(F)cccc3F)sc2c1 the growth was 79.1% (inactive).
CCN(CC)CCNC(=O)n1cc(-c2ccncc2)c(-c2ccc(Cl)c(OC)c2)n1 was tested, and the growth was 95.9% (inactive).
COc1c(Cl)cc(Cl)cc1Cl was tested, and the growth was 98.7% (inactive).
CC(=O)c1c(OCC#N)ccc2c(C)cc(=O)oc12 was tested, and the growth was 81.6% (inactive).
For CS(=O)(=O)c1ccc(N/N=C/c2c(-c3ccc(S(C)(=O)=O)cc3)[nH]c3ccc(F)cc23)cc1, the growth was -14.6% (active).
With CN(C)c1ncc(C#Cc2c(F)cccc2F)c2ccccc12 the growth was 59.9% (inactive).
With C/C(=C(/c1ccc(O)cc1)c1ccc(Cl)cc1)c1ccccc1 the growth was -20.7% (active).
For c1ccc(-c2nc3sc(-c4ccccc4)cn3n2)cc1, the growth was 78.8% (inactive).
CSc1nc(CC(C)C)c(C#N)c(=O)n1C was tested, and the growth was 78.7% (inactive).
For Cc1cc(Cl)cc(Cc2cc(Cl)cc(C)c2O)c1O, the growth was -27.9% (active).
For CCOC(=O)CCN(CC(C)C)C(=S)Nc1ccccc1, the growth was 97.2% (inactive).
With COc1ccc(/C=C(\C#N)n2nnc3cc(Cl)ccc32)cc1 the growth was -6.14% (active).
Cc1nc2sc(C(=O)Nc3cccc(Br)c3)c(N)c2cc1C(O)c1ccccc1 (stereo not given) was tested, and the growth was -27.4% (active).
With Cc1cc2ccccc2c[n+]1CC(=O)c1ccc(-c2ccccc2)cc1 the growth was 22.5% (inactive).
CC(=O)O[C@H]1CC2CCC3C(CC[C@@]4(C)C3C[C@H]([N+]3(C)CCCCC3)[C@@H]4OC(C)=O)[C@@]2(C)C[C@@H]1N1CCCCC1 (stereo not given in full) was tested, and the growth was 107% (inactive).
For CC1(C)CCC(S(=O)(=O)c2ccc3c(c2)/C(=N\O)c2cc(S(=O)(=O)N4CCN(c5ccc(F)cc5O)CC4)ccc2-3)CC1, the growth was -70.7% (active).
c1ccc(-c2c(-c3ccccc3)[n+](Cc3ccc4ccccc4c3)cn2Cc2ccc3ccccc3c2)cc1 was tested, and the growth was -67.1% (active).
For O=C(Nc1ncc(Cc2cc(Cl)ccc2Cl)s1)c1cccs1, the growth was 86.1% (inactive).
COc1cccc(/C=C2\CCc3ccccc3C2=O)c1 was tested, and the growth was 63.2% (inactive).
For Cc1cc2nc(C(Cl)Cl)nc(-c3ccc(Cl)cc3)n2n1, the growth was -8.18% (active).
